# System: Plasmodium falciparum
# Test: GSK_TCMDC: Inhibition of Plasmodium falciparum 3D7 in whole red blood cells, using parasite LDH activity as an index of growth. Test compounds present at 2uM
# Type: functional
row,SMILES,Inhibition [%]
1,Cc1ccccc1C(=O)Nc1cccc(-c2nc3ncccn3c2C)c1,94
2,COc1ccc(CNC(=O)NC2CCN(c3ccnc(Nc4cc(OC)c(OC)c(OC)c4)n3)C2)cc1 (stereo not drawn),91
3,CN1CCN(c2cccc(NC(=O)c3ccc(-c4ccc(C#N)cc4)cc3)c2)CC1,84
4,Cc1cc(NC(=O)c2cccs2)ccc1OC1CCN(Cc2ccc(C#N)cc2)CC1.O=C(O)C(F)(F)F,94
5,CN1CCCC(COc2cc3c(cc2Br)CCN3C(=O)Nc2ccc(-c3ccncc3)c(Cl)c2)C1 (stereo not drawn),100
6,COc1cc(Cn2ccc3c4c(N)nc(N)nc4ccc32)cc(OC)c1OC,94
7,COc1ccc2nccc([C@@H](O)CN3CCC(NCCOc4ccncc4)CC3)c2c1.O=C(O)C(=O)O,100
8,Cn1nc(-c2ccc(NC(=O)Nc3ccc4ccccc4c3)c(F)c2)c2cnc(NCCN3CCOCC3)nc21.O=C(O)C(F)(F)F,93
9,Fc1ccc2[nH]c(-c3ccc(-c4ccc(CN5CCN(c6ccncc6)CC5)cc4)cc3)nc2c1.O=C(O)C(F)(F)F,100
10,Cc1ccc(CNC(=O)[C@H](CCCN)Nc2cc(C)nc(Nc3ccccc3)n2)cc1.O=C(O)C(F)(F)F,90
11,Cc1ccc(NC(C)C(=O)Nc2ccc(C#N)cc2)cc1S(=O)(=O)N1CCCCC1 (stereo not drawn),92
12,CCOc1c(CCNCCCCNCCc2ccc3ccccc3c2OCC)ccc2ccccc12.CS(=O)(=O)O,94
13,COc1cc(CNCCCNc2nc(=O)c3sccc3[nH]2)c2[nH]cc(Cl)c2c1.CS(=O)(=O)O,96
